Where “and” joins values, the source holds several entries; their conditions need not be identical. Equal values may be shown once. In all, about 5,500 compounds went through this assay and about 2,000 (36%) were called active. Not shown: some 18% with an inconclusive outcome. Cut-off read from the data, not from the text of the source: active = normalized growth mostly below about 0.91 (no sharp cut-off); inconclusive = no clear call, values can overlap the other calls; inactive = mostly above about 0.92. This is one part of the list.
Assay: chemical genetic growth profiling, strain panel (AID 1159580);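 note: tested at 20 µM; growth read once vehicle control cultures reached saturation at 30 °C; 1 = growth at the plate median or of vehicle wells; lower values mean less growth of the strain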
Settings: S. cerevisiae deletion strains, growth OD

Measured: normalized growth

CCCc1nc(C(C)(C)O)c(C(=O)OCc2oc(=O)oc2C)n1Cc1ccc(-c2ccccc2-c2nn[nH]n2)cc1
inactive: locus YAL013W, strain DEP1, hits give low values 0.99 | locus YAL021C, strain ccr4, hits give low values 0.976 | locus YAL026C, strain drs2, hits give low values 0.966 | locus YAL030W, strain snc1, hits give low values 0.955 | locus YBL061C, strain skt5, hits give low values 0.979 | locus YBR009C, strain hhf1, hits give low values 1 | locus YBR021W, strain FUR4, hits give low values 0.987 | locus YBR023C, strain chs3, hits give low values 0.961 | locus YBR171W, strain sec66, hits give low values 0.957 | locus YBR229C, strain ROT2, hits give low values 0.989 | locus YBR231C, strain swc5, hits give low values 0.974 | locus YBR279W, strain paf1, hits give low values 0.973 | locus YCL011C, strain gbp2, hits give low values 0.945 | locus YCL016C, strain dcc1, hits give low values 0.994 | locus YCL029C, strain bik1, hits give low values 0.982 | locus YCL069W, strain vba3, hits give low values 0.987 | locus YCR088W, strain abp1, hits give low values 0.977 | locus YDL005C, strain med2, hits give low values 0.983 | locus YDL035C, strain GPR1, hits give low values 1 | locus YDL040C, strain nat1, hits give low values 0.976 | locus YDL074C, strain BRE1, hits give low values 1.01 | locus YDL101C, strain DUN1, hits give low values 0.991 | locus YDL134C, strain PPH21, hits give low values 0.986 | locus YDL185W, strain tfp1, hits give low values 0.983 | locus YDL192W, strain arf1, hits give low values 0.985 | locus YDR001C, strain nth1, hits give low values 0.945 | locus YDR069C, strain doa4, hits give low values 0.956 | locus YDR101C, strain arx1, hits give low values 0.994 | locus YDR137W, strain rgp1, hits give low values 0.943 | locus YDR150W, strain NUM1, hits give low values 1 | locus YDR159W, strain sac3, hits give low values 0.933 | locus YDR162C, strain NBP2, hits give low values 1 | locus YDR195W, strain ref2 0.922 | locus YDR297W, strain sur2, hits give low values 0.981 | locus YDR318W, strain mcm21, hits give low values 0.994 | locus YDR334W, strain swr1, hits give low values 0.945 | locus YDR335W, strain msn5, hits give low values 0.952 | locus YDR388W, hits give low values 0.987 | locus YDR392W, strain spt3, hits give low values 1.02 | locus YDR502C, strain sam2, hits give low values 0.986 | locus YEL003W, strain gim4, hits give low values 0.972 | locus YEL037C, strain rad23, hits give low values 0.968 | locus YEL061C, strain CIN8 (second series), hits give low values 0.955 | locus YEL061C, strain CIN8, hits give low values 1.01 | locus YER015W, strain faa2, hits give low values 0.99 | locus YER016W, strain bim1, hits give low values 0.967 | locus YER110C, hits give low values 0.985 | locus YER111C, strain swi4, hits give low values 0.965 | locus YER155C, strain BEM2 (second series), hits give low values 0.906 | locus YER155C, strain BEM2, hits give low values 1.02 | locus YER167W, strain BCK2, hits give low values 0.99 | locus YFR010W, strain ubp6, hits give low values 0.967 | locus YGL078C, strain dbp3, hits give low values 0.99 | locus YGL086W, strain mad1, hits give low values 0.986 | locus YGL167C, strain pmr1, hits give low values 0.957 | locus YGL173C, strain kem1, hits give low values 0.985 | locus YGL227W, strain vid30, hits give low values 0.96 | locus YGL240W, strain doc1, hits give low values 0.949 | locus YGL248W, strain PDE1, hits give low values 0.99 | locus YGL253W, strain hxk2, hits give low values 0.962 | locus YGR078C, strain PAC10, hits give low values 1.02 | locus YGR135W, strain pre9, hits give low values 0.995 | locus YGR229C, strain SMI1, hits give low values 1 | locus YGR252W, strain gcn5, hits give low values 1.02 | locus YHR013C, strain ard1, hits give low values 0.978 | locus YHR027C, strain rpn1, hits give low values 0.973 | locus YHR030C, strain SLT2, hits give low values 0.99 and 0.967 | locus YHR079C, strain IRE1 (second series), hits give low values 0.984 | locus YHR079C, strain IRE1, hits give low values 0.954 | locus YHR094C, strain hxt1, hits give low values 0.989 | locus YHR129C, strain ARP1, hits give low values 0.987 | locus YHR142W, strain chs7, hits give low values 1 | locus YHR200W, strain rpn10, hits give low values 0.981 | locus YIL066C, strain RNR3, hits give low values 0.994 | locus YIL073C, strain SPO22, hits give low values 1.02 | locus YIL125W, strain kgd1, hits give low values 0.989 | locus YIR030C, strain dcg1, hits give low values 0.982 | locus YJL092W, strain hpr5, hits give low values 0.982 | locus YJL095W, strain BCK1 (second series), hits give low values 0.973 | locus YJL095W, strain BCK1, hits give low values 0.987 and 0.988 | locus YJL115W, strain asf1, hits give low values 0.967 | locus YJL129C, strain trk1, hits give low values 0.965 | locus YJL134W, strain LCB3, hits give low values 0.994 | locus YJL154C, strain vps35, hits give low values 0.966 | locus YJL164C, strain tpk1, hits give low values 0.996 | locus YJL166W, strain qcr8, hits give low values 0.966 | locus YJL168C, strain set2, hits give low values 0.997 | locus YJL187C, strain SWE1 (second series), hits give low values 0.987 | locus YJR043C, strain POL32, hits give low values 0.997 | locus YJR066W, strain TOR1, hits give low values 0.931 | locus YJR075W, strain HOC1, hits give low values 1.01

From PubChem BioAssay AID1159580 (chemical genetic matrix, 2015)
